The whole screen tested about 5,600 compounds, of which about 780 (14%) were called active. Another 3% or so got no clear call; they are omitted. A selection follows. Unmarked numbers belong to inactive results.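 Rule for the calls: active = mean signal decrease across replicates above about 35% based on untreated-well scatter, with enough replicates individually passing (limit read from the data); inconclusive = no rule stated though some were filed; inactive = the rest.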

The nature of the assay: NIH3T3 cell viability loss – cherry-pick, single point, cytotoxicity control for T. cruzi proliferation inhibitor project, confirmation (AID 651742).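 Note: 0% = median of neutral control wells and 100% = median of positive control wells.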 The settings on record: NIH/3T3 viability, CellTiter-Glo ATP luminescence, 90 h; at 8.35 µM; hits give high values. On the technique in general: ATP-based viability assays read luminescence as a measure of living cells.
With `Cc1ccc(S(=O)(=O)N(C)C[C@H]2OCCCC[C@H](C)Oc3ccc(NC(=O)Cc4ccccc4)cc3C(=O)N([C@@H](C)CO)C[C@@H]2C)cc1`, the cytotoxicity (signal decrease) is -1.37%.

For `C[C@H](CO)N1C[C@H](C)[C@@H](CN(C)C(=O)C2CCCCC2)Oc2cc(-c3ccccc3)ccc2S1(=O)=O`, the cytotoxicity (signal decrease) is 26.2%.

For `CC(C)NC(=O)Nc1ccc2c(c1)C(=O)N([C@@H](C)CO)C[C@H](C)[C@H](CN(C)S(=O)(=O)c1ccc(Cl)cc1)OCCCC[C@H](C)O2`, the cytotoxicity (signal decrease) is -22.1%.

Consider `Cc1cccc(-c2ccc([C@H]3[C@@H](CO)N4CCCCN(Cc5cncnc5)C[C@H]34)cc2)c1`, for which the cytotoxicity (signal decrease) was 17.8%.

As to `O=C(c1ccc(F)cc1)N1CCCCN2[C@H](C1)[C@@H](c1ccc(C#CC3(O)CCCC3)cc1)[C@@H]2CO`, the cytotoxicity (signal decrease) is 2.43%.

Turning to `COc1ccccc1NC(=O)N1CCCCN2[C@H](C1)[C@H](c1ccc(-c3ccccc3)cc1)[C@@H]2CO`, the cytotoxicity (signal decrease) was 33.3%.

In the case of `CCC(=O)N1CC[C@@H]2[C@@H](CO)N(C)c3ccc(-c4ccc(F)cc4)cc3[C@@H]21`, the cytotoxicity (signal decrease) is -22.3%.

As for `C[C@H](CO)N1C[C@H](C)[C@H](CN(C)Cc2ccc(C(F)(F)F)cc2)Oc2ccc(NS(=O)(=O)c3ccc(Cl)cc3)cc2C1=O`, the cytotoxicity (signal decrease) was 8.98%.

Consider `CCCNC(=O)N(C)C[C@@H]1Oc2ncc(C#Cc3ccccc3F)cc2C(=O)N([C@@H](C)CO)C[C@H]1C`, for which the cytotoxicity (signal decrease) was -5.73%.

With `C[C@@H]1CCCCO[C@H](CN(C)C(=O)NC2CCCCC2)[C@H](C)CN([C@H](C)CO)C(=O)c2cc(NC(=O)Nc3ccc(F)cc3)ccc2O1`, the cytotoxicity (signal decrease) is -12.7%.

Regarding `C[C@H](CO)N1C[C@H](C)[C@H](CN(C)S(=O)(=O)c2ccc(F)cc2)OCCCC[C@H](C)Oc2ccc(NS(=O)(=O)c3ccc(Cl)cc3)cc2C1=O`, the cytotoxicity (signal decrease) was 22.2%.

For `Cc1cc(C(=O)Nc2cccc3c2O[C@@H](CN(C)Cc2ccc(C(=O)Nc4ccccc4N)cc2)[C@H](C)CN([C@@H](C)CO)C3=O)n(C)n1`, the cytotoxicity (signal decrease) is 6%.

Consider `COc1ccc(S(=O)(=O)Nc2ccc3c(c2)C(=O)N([C@H](C)CO)C[C@H](C)[C@H](CN(C)Cc2ccc(C(F)(F)F)cc2)O3)cc1`, for which the cytotoxicity (signal decrease) is 29%.

As for `C[C@@H]1CN([C@@H](C)CO)C(=O)c2cc(NC(=O)Nc3cccc4ccccc34)ccc2O[C@H]1CN(C)Cc1ccc(Cl)c(Cl)c1`, the cytotoxicity (signal decrease) is 35.5% (active).

Regarding `COCC(=O)N1[C@H](CO)[C@@H](c2ccc(C#Cc3ccccc3F)cc2)[C@@H]1C#N`, the cytotoxicity (signal decrease) is -6.81%.

Take `CN1c2ccc(-c3ccccc3)cc2[C@H]2[C@H](CCN2C(=O)Cc2ccccn2)[C@H]1CO`: the cytotoxicity (signal decrease) was 8.34%.

In the case of `C[C@@H]1CN([C@H](C)CO)S(=O)(=O)c2ccc(C#Cc3ccncc3)cc2O[C@@H]1CN(C)S(=O)(=O)c1ccc(F)cc1`, the cytotoxicity (signal decrease) was 27.1%.

As to `COc1ccc(CN(C)C[C@H]2OCCCC[C@H](C)Oc3ccc(NC(=O)Nc4ccc5c(c4)OCO5)cc3C(=O)N([C@H](C)CO)C[C@@H]2C)cc1`, the cytotoxicity (signal decrease) was 45.5% (active).

Regarding `COc1ccc(NC(=O)Nc2ccc3c(c2)C(=O)N([C@H](C)CO)C[C@@H](C)[C@H](CN(C)Cc2ccc(Cl)c(Cl)c2)OCCCC[C@@H](C)O3)cc1`, the cytotoxicity (signal decrease) is -14.8%.

`C[C@H]1CCCCO[C@H](CN(C)Cc2ccccc2)[C@@H](C)CN([C@@H](C)CO)C(=O)c2cc(NC(=O)c3ccccc3)ccc2O1`: the cytotoxicity (signal decrease) is -15.3%.

Turning to `C/C=C/c1ccc([C@H]2[C@H]3CN(S(=O)(=O)c4ccccc4)CCCCN3[C@H]2CO)cc1`, the cytotoxicity (signal decrease) is 20.3%.

Turning to `C[C@@H]1CCCCO[C@H](CN(C)S(=O)(=O)c2cccs2)[C@H](C)CN([C@H](C)CO)C(=O)c2cc(NS(=O)(=O)c3ccc(F)cc3)ccc2O1`, the cytotoxicity (signal decrease) was -5.09%.

In the case of `COc1ccccc1C#Cc1ccc([C@H]2[C@H](CO)N3CCCCN(C(=O)C4CCC4)C[C@@H]23)cc1`, the cytotoxicity (signal decrease) was 50.3% (active).

As for `C[C@@H]1CN([C@@H](C)CO)S(=O)(=O)c2ccc(C#Cc3ccc(F)cc3)cc2O[C@H]1CN(C)S(C)(=O)=O`, the cytotoxicity (signal decrease) is 25.6%.

In the case of `C[C@@H]1CN([C@H](C)CO)C(=O)c2cc(NS(=O)(=O)c3cccs3)ccc2O[C@@H](C)CCCCO[C@H]1CN(C)Cc1ccc(C(F)(F)F)cc1`, the cytotoxicity (signal decrease) is 5.21%.

Regarding `N#Cc1cccc(-c2ccc([C@H]3[C@H](CO)N4CCCCN(C(=O)Nc5cccc(F)c5)C[C@@H]34)cc2)c1`, the cytotoxicity (signal decrease) is 32.4%.

`CCCC#Cc1ccc2c(c1)O[C@H](CN(C)C(=O)CC)[C@@H](C)CN([C@H](C)CO)S2(=O)=O`: the cytotoxicity (signal decrease) was 17.5%.

Consider `OC[C@H]1[C@H](c2ccc(-c3cccc(F)c3)cc2)[C@@H]2CN(Cc3cncnc3)CCCCN12`, for which the cytotoxicity (signal decrease) is 13.1%.

As to `C[C@H]1CN([C@@H](C)CO)S(=O)(=O)c2ccc(C#Cc3cccc(F)c3)cc2O[C@@H]1CN(C)S(=O)(=O)c1cn(C)cn1`, the cytotoxicity (signal decrease) is 44.8% (active).

On to `C[C@H](CO)N1C[C@H](C)[C@@H](CN(C)C(=O)Nc2cc(F)ccc2F)Oc2cc(C#CC3CC3)ccc2S1(=O)=O`, for which the cytotoxicity (signal decrease) was -4.87%.

`Cc1noc(C)c1S(=O)(=O)Nc1ccc2c(c1)C(=O)N([C@@H](C)CO)C[C@@H](C)[C@H](CN(C)S(=O)(=O)c1ccc(Cl)cc1)OCCCC[C@H](C)O2`: the cytotoxicity (signal decrease) was -13.7%.

Regarding `C[C@H](CO)N1C[C@H](C)[C@@H](CN(C)S(=O)(=O)c2ccc(F)cc2)Oc2cc(C3=CCCC3)ccc2S1(=O)=O`, the cytotoxicity (signal decrease) was 50.5% (active).

As for `C[C@H]1CCCCO[C@H](CN(C)Cc2ccc(C(F)(F)F)cc2)[C@@H](C)CN([C@@H](C)CO)C(=O)c2cc(NC(=O)C3CCCCC3)ccc2O1`, the cytotoxicity (signal decrease) was -5.99%.

`C[C@@H]1CCCCO[C@H](CN(C)S(=O)(=O)c2ccc(Cl)cc2)[C@H](C)CN([C@@H](C)CO)C(=O)c2cc(NS(=O)(=O)c3cccs3)ccc2O1`: the cytotoxicity (signal decrease) is -18.8%.

Consider `COc1ccc(S(=O)(=O)N(C)C[C@H]2Oc3c(NC(=O)Nc4cccc5ccccc45)cccc3C(=O)N([C@@H](C)CO)C[C@H]2C)cc1`, for which the cytotoxicity (signal decrease) was 19.4%.

In the case of `COCC#Cc1ccc([C@@H]2[C@H](CO)N3CCCCN(C(=O)CN(C)C)C[C@@H]23)cc1`, the cytotoxicity (signal decrease) was -18.1%.

With `COc1ccc(C#Cc2ccc([C@@H]3[C@@H](CO)N4CCCCN(C(=O)c5ccncc5)C[C@@H]34)cc2)cc1`, the cytotoxicity (signal decrease) is 22.3%.

Consider `C[C@@H]1CN([C@H](C)CO)S(=O)(=O)c2ccc(C#C[C@@H](C)O)cc2O[C@@H]1CN(C)Cc1ccc(-c2ccccc2)cc1`, for which the cytotoxicity (signal decrease) was 14.4%.

For `C[C@H](CO)N1C[C@H](C)[C@@H](CN(C)Cc2ccc(C(F)(F)F)cc2)OCCCC[C@H](C)Oc2ccc(NC(=O)C3CCCCC3)cc2C1=O`, the cytotoxicity (signal decrease) is 27.4%.

Regarding `C[C@@H]1CN([C@H](C)CO)C(=O)Cc2cc(NC(=O)Cc3ccccc3)ccc2O[C@H]1CN(C)Cc1ccc(Oc2ccccc2)cc1`, the cytotoxicity (signal decrease) was 1.79%.

`COc1ccc(NC(=O)N(C)C[C@H]2OCCCC[C@H](C)Oc3ccc(NC(=O)Nc4ccc(C(F)(F)F)cc4)cc3C(=O)N([C@@H](C)CO)C[C@@H]2C)cc1`: the cytotoxicity (signal decrease) is -11.5%.

As for `N#C[C@@H]1[C@@H](c2ccccc2)[C@@H](CO)N1C(=O)Cc1ccccc1`, the cytotoxicity (signal decrease) was 20.6%.

With `CC(C)CC#Cc1ccc2c(c1)O[C@H](CN(C)Cc1ccccc1F)[C@@H](C)CN([C@@H](C)CO)S2(=O)=O`, the cytotoxicity (signal decrease) was -3.93%.

Turning to `C[C@@H]1CN([C@H](C)CO)S(=O)(=O)c2ccc(C#CC3CCCC3)cc2O[C@@H]1CN(C)C(=O)Cc1ccncc1`, the cytotoxicity (signal decrease) was 4.33%.

Turning to `COc1cccc(S(=O)(=O)Nc2ccc3c(c2)[C@H]2C[C@H](CC(=O)NCc4ccc(Cl)cc4)O[C@H](CO)[C@H]2O3)c1`, the cytotoxicity (signal decrease) was -23.8%.

As to `C[C@H](CO)N1C[C@H](C)[C@@H](CN(C)S(=O)(=O)c2ccccc2F)Oc2ncc(C#Cc3ccccc3F)cc2C1=O`, the cytotoxicity (signal decrease) was 48% (active).

Consider `C[C@@H]1CN([C@H](C)CO)C(=O)c2cc(NC(=O)Nc3ccc(F)cc3)ccc2O[C@@H](C)CCCCO[C@@H]1CN(C)CC1CCCCC1`, for which the cytotoxicity (signal decrease) is 24.8%.

Consider `CC(=O)N1[C@H](CNC(=O)C2CC2)[C@@H](c2ccc(-c3cccc(F)c3)cc2)[C@@H]1CO`, for which the cytotoxicity (signal decrease) is 3.63%.

Regarding `O=C(C[C@@H]1C[C@@H]2c3cc(NC(=O)c4ccc5c(c4)OCO5)ccc3O[C@@H]2[C@@H](CO)O1)NCc1ccc(Cl)cc1`, the cytotoxicity (signal decrease) is -20.7%.

As for `O=C(Cc1ccccc1)N1CC[C@H]2[C@H](CO)Nc3ccc(-c4ccccc4F)cc3[C@H]21`, the cytotoxicity (signal decrease) was -5.9%.

With `COc1ccc(S(=O)(=O)Nc2ccc3c(c2)C(=O)N([C@H](C)CO)C[C@@H](C)[C@@H](CN(C)CC2CCCCC2)OCCCC[C@@H](C)O3)cc1`, the cytotoxicity (signal decrease) is 33.5%.

For `C[C@@H]1CN([C@H](C)CO)C(=O)c2cccc(NC(=O)NC3CCCCC3)c2O[C@H]1CN(C)Cc1ccc(C(F)(F)F)cc1`, the cytotoxicity (signal decrease) is -8.62%.

In the case of `CC(C)CC#Cc1ccc2c(c1)O[C@H](CN(C)Cc1cccnc1)[C@H](C)CN([C@@H](C)CO)S2(=O)=O`, the cytotoxicity (signal decrease) was 65.8% (active).

As for `O=C(c1ccccn1)N1CC[C@@H]2[C@H]1c1cc(-c3ccccc3)ccc1N[C@@H]2CO`, the cytotoxicity (signal decrease) was 3.39%.

Regarding `C[C@@H]1CCCCO[C@H](CN(C)Cc2ccccc2)[C@@H](C)CN([C@@H](C)CO)C(=O)c2cc(NC(=O)Nc3ccc(F)cc3)ccc2O1`, the cytotoxicity (signal decrease) was 27.1%.

With `O=C(c1cccc(F)c1)N1CC[C@@H]2[C@@H](CO)Nc3ccc(C#Cc4cccc(F)c4)cc3[C@@H]21`, the cytotoxicity (signal decrease) is 27.7%.

The values are drawn from PubChem BioAssay AID651742 (Broad Institute, 2012).
